In PubChem BioAssay (NCI):
The panel holds about 83,000 compounds, 20% with a hit somewhere; the sample as a whole holds those more often.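 Growth was measured after 48 h exposure to one concentration of compound in 96-well plates. Values under 10 count as active.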 Calls of active or inactive are those of the source.

Experiments:
Assay in all cases: NCI-60 one-dose screen, 48 h (100 = growth as untreated, 0 = no growth, -100 = all killed)
Details in all cases: 10 µM unless noted
SR leukemia = tested on: SR leukemia
RPMI-8226 leukemia = tested on: RPMI-8226 leukemia
OVCAR-8 ovarian = tested on: OVCAR-8 ovarian
OVCAR-5 ovarian = tested on: OVCAR-5 ovarian
OVCAR-4 ovarian = tested on: OVCAR-4 ovarian
SK-OV-3 ovarian = tested on: SK-OV-3 ovarian
IGROV1 ovarian = tested on: IGROV1 ovarian
OVCAR-3 ovarian = tested on: OVCAR-3 ovarian
HS 578T breast = tested on: HS 578T breast
NCI/ADR-RES ovarian = tested on: NCI/ADR-RES ovarian

Measured: growth

COc1ccc(Cc2cc(-c3ccccc3)nn(Cc3ccccc3)c2=O)cc1OC
inactive: SR leukemia 40.2% | RPMI-8226 leukemia 15.2% | OVCAR-8 ovarian 32.3% | OVCAR-5 ovarian 68.3% | OVCAR-4 ovarian 32.5% | SK-OV-3 ovarian 74.1% | IGROV1 ovarian 47% | OVCAR-3 ovarian 47.6% | HS 578T breast 66.6% | NCI/ADR-RES ovarian 30.2%

O=C(CSc1nc2ccc([N+](=O)[O-])cc2[nH]1)Nc1ccc(F)cc1
inactive: SR leukemia 33.7% | RPMI-8226 leukemia 24.1% | OVCAR-8 ovarian 67.3% | OVCAR-5 ovarian 91.8% | OVCAR-4 ovarian 34.6% | SK-OV-3 ovarian 63.1% | IGROV1 ovarian 68.4% | OVCAR-3 ovarian 47.8% | HS 578T breast 74% | NCI/ADR-RES ovarian 59%

c1cc2[nH]ncc2cc1-c1nc2ccc3[nH]ncc3c2c2c1CCCC2
inactive: RPMI-8226 leukemia 19.8% | OVCAR-8 ovarian 17.4% | OVCAR-5 ovarian 32.5% | OVCAR-4 ovarian 39.9% | OVCAR-3 ovarian 28% | NCI/ADR-RES ovarian 26.6%
active: SR leukemia -13.7% | SK-OV-3 ovarian -25.1% | IGROV1 ovarian 8.59% | HS 578T breast 6.02%

CCN(CC)c1ccc(/C=C/C(=O)c2ccc(Nc3nc(Nc4ccccc4)nc(Nc4ccccc4)n3)cc2)cc1
active: RPMI-8226 leukemia -23.6%
inactive: SR leukemia 39% | OVCAR-8 ovarian 43.8% | OVCAR-5 ovarian 71.3% | OVCAR-4 ovarian 58.5% | SK-OV-3 ovarian 77.4% | IGROV1 ovarian 47.8% | OVCAR-3 ovarian 46.5% | HS 578T breast 26.2% | NCI/ADR-RES ovarian 39.1%

CN1CCN(c2ccc(C(=O)Nc3cccc(C#Cc4cccc5[nH]nc(N)c45)c3)cc2C(F)(F)F)CC1
active: SR leukemia -17.7% | RPMI-8226 leukemia -13.7% | OVCAR-8 ovarian -14.5% | OVCAR-5 ovarian -43.1% | OVCAR-4 ovarian -0.309% | SK-OV-3 ovarian -42.6% | IGROV1 ovarian -56.5% | OVCAR-3 ovarian -17.9% | HS 578T breast -26% | NCI/ADR-RES ovarian -24.7%

CN(C)CCCC1(c2ccc(F)cc2)OCc2cc(-c3cncc4ccccc34)ccc21 (stereo not given)
active: SR leukemia -3.26%
inactive: RPMI-8226 leukemia 35.3% | OVCAR-8 ovarian 62.7% | OVCAR-5 ovarian 70.5% | OVCAR-4 ovarian 43.9% | SK-OV-3 ovarian 59.6% | IGROV1 ovarian 22.1% | OVCAR-3 ovarian 47% | HS 578T breast 27.5% | NCI/ADR-RES ovarian 67%

CC1=Nc2cnc(Nc3ccc(OCCN4CCCCC4)cc3)nc2Nc2ccccc21
inactive: SR leukemia 33.7% | RPMI-8226 leukemia 62.7% | OVCAR-8 ovarian 72.9% | OVCAR-5 ovarian 70.7% | OVCAR-4 ovarian 53% | SK-OV-3 ovarian 34.8% | IGROV1 ovarian 14.7% | OVCAR-3 ovarian 68.9% | HS 578T breast 33.6% | NCI/ADR-RES ovarian 69.8%

Cc1cccc(Cl)c1NC(=O)c1ccc2nc(NC(=O)NCCN(C)C)sc2c1
inactive: SR leukemia 66% | RPMI-8226 leukemia 94% | OVCAR-8 ovarian 85.7% | OVCAR-5 ovarian 85.4% | OVCAR-4 ovarian 95.3% | SK-OV-3 ovarian 64.2% | IGROV1 ovarian 109% | OVCAR-3 ovarian 114% | HS 578T breast 81.8% | NCI/ADR-RES ovarian 118%

Cc1ccc(-c2nc3nc(-c4ccccc4)nc(N4CCNCC4)c3o2)cc1
active: SR leukemia -43% | RPMI-8226 leukemia -61.5% | OVCAR-8 ovarian -73.8% | OVCAR-5 ovarian -89.8% | OVCAR-4 ovarian -82% | SK-OV-3 ovarian -99.6% | IGROV1 ovarian -76.7% | OVCAR-3 ovarian -89.7% | HS 578T breast -51.4% | NCI/ADR-RES ovarian -58.1%

Cc1nn(-c2ccccc2)c(Oc2ccccn2)c1-c1nc2ccccc2s1
inactive: SR leukemia 33.9% | RPMI-8226 leukemia 97.5% | OVCAR-8 ovarian 102% | OVCAR-5 ovarian 93.4% | OVCAR-4 ovarian 98.7% | SK-OV-3 ovarian 97.5% | IGROV1 ovarian 90.6% | OVCAR-3 ovarian 102% | HS 578T breast 110% | NCI/ADR-RES ovarian 98.1%

C[C@]12CC[C@@H]3c4ccc(O)c([N+](=O)[O-])c4CC[C@H]3[C@@H]1CCC2=O
inactive: SR leukemia 115% | RPMI-8226 leukemia 90.5% | OVCAR-8 ovarian 112% | OVCAR-5 ovarian 92% | OVCAR-4 ovarian 81.1% | SK-OV-3 ovarian 123% | IGROV1 ovarian 80.6% | OVCAR-3 ovarian 104% | HS 578T breast 78% | NCI/ADR-RES ovarian 94.9%

C#Cc1ccc(NC(=O)c2ccc(/C=C/C(=O)c3nccn3C)cc2)cc1
active: SR leukemia -18.8% | RPMI-8226 leukemia -25.9% | OVCAR-8 ovarian 5.61% | OVCAR-5 ovarian -61.6% | OVCAR-4 ovarian 9.83% | IGROV1 ovarian -37.3% | OVCAR-3 ovarian -86% | NCI/ADR-RES ovarian -7.85%
inactive: SK-OV-3 ovarian 18.7% | HS 578T breast 33.1%

O=C(OCc1ccc2cccc(O)c2n1)N1CCN(C(=O)c2cc3cc(F)ccc3[nH]2)CC1
active: SR leukemia -9.28% | RPMI-8226 leukemia -26.1% | OVCAR-8 ovarian -40.6% | OVCAR-5 ovarian -84.5% | OVCAR-4 ovarian -71.8% | IGROV1 ovarian -91.4% | OVCAR-3 ovarian -79.3% | HS 578T breast -21.2% | NCI/ADR-RES ovarian -21.5%
inactive: SK-OV-3 ovarian 54.3%

O=C1COCCN1c1ccc(Nc2nc(Cl)nc(OCc3cn(Cc4ccccc4)nn3)n2)cc1
active: SR leukemia 8.29%
inactive: RPMI-8226 leukemia 67.9% | OVCAR-8 ovarian 79.6% | OVCAR-5 ovarian 105% | OVCAR-4 ovarian 83% | SK-OV-3 ovarian 88.8% | IGROV1 ovarian 62.6% | OVCAR-3 ovarian 89.4% | HS 578T breast 85.3% | NCI/ADR-RES ovarian 101%

Cc1ccc(-c2nc(N3CCNCC3)c3oc(-c4ccccc4)nc3n2)cc1
inactive: OVCAR-5 ovarian 14.7% | SK-OV-3 ovarian 87.4%
active: SR leukemia -44% | RPMI-8226 leukemia -54.7% | OVCAR-8 ovarian -66.4% | OVCAR-4 ovarian -51.6% | IGROV1 ovarian -68% | OVCAR-3 ovarian -89.5% | HS 578T breast -7.69% | NCI/ADR-RES ovarian -23.1%

O=C(Nc1cc(Cl)ccc1O)c1ccc(Nc2ccnc(C(F)(F)F)c2)cc1
active: RPMI-8226 leukemia -6.66%
inactive: SR leukemia 23.7% | OVCAR-8 ovarian 51.8% | OVCAR-5 ovarian 86.4% | OVCAR-4 ovarian 43.3% | SK-OV-3 ovarian 64.1% | IGROV1 ovarian 36% | OVCAR-3 ovarian 14.3% | HS 578T breast 49.9% | NCI/ADR-RES ovarian 35.1%

O=C(O)[C@@H]1c2ccccc2-c2ccccc2[C@H]1C(=O)O
inactive: SR leukemia 116% | RPMI-8226 leukemia 100% | OVCAR-8 ovarian 78.4% | OVCAR-5 ovarian 83.2% | OVCAR-4 ovarian 98% | SK-OV-3 ovarian 103% | IGROV1 ovarian 80.7% | OVCAR-3 ovarian 104% | HS 578T breast 94.3% | NCI/ADR-RES ovarian 95.4%

N#Cc1cnc(NCCc2ccncc2)nc1-n1cnc2ccccc21
inactive: SR leukemia 35.4% | RPMI-8226 leukemia 65.3% | OVCAR-8 ovarian 54% | OVCAR-5 ovarian 66.9% | OVCAR-4 ovarian 74.2% | SK-OV-3 ovarian 25.5% | IGROV1 ovarian 29.1% | OVCAR-3 ovarian 76.7% | HS 578T breast 72.1% | NCI/ADR-RES ovarian 64.9%

O=[N+]([O-])c1ccc(N/N=C(/C(=N/Nc2ccc([N+](=O)[O-])cc2)c2ccccc2)c2ccccc2)cc1
inactive: SR leukemia 65.8% | RPMI-8226 leukemia 101% | OVCAR-8 ovarian 60.4% | OVCAR-5 ovarian 82.5% | OVCAR-4 ovarian 116% | SK-OV-3 ovarian 85.6% | IGROV1 ovarian 76.4% | OVCAR-3 ovarian 120% | HS 578T breast 101% | NCI/ADR-RES ovarian 63.7%

COc1cc(-c2cc(-c3ccc(N(C)C)cc3)nc(N3CCC(O)CC3)c2C#N)cc(OC)c1OC
inactive: SR leukemia 13.4% | OVCAR-8 ovarian 16.4% | OVCAR-5 ovarian 20.6% | OVCAR-4 ovarian 50.8% | SK-OV-3 ovarian 35.3% | HS 578T breast 17% | NCI/ADR-RES ovarian 14.9%
active: RPMI-8226 leukemia -5.93% | IGROV1 ovarian 7.25% | OVCAR-3 ovarian -14.6%

CCC(C)N(c1ccc(Cl)cc1)c1nc(-c2ccc(Br)cc2)cs1 (stereo not given)
inactive: SR leukemia 83.5% | RPMI-8226 leukemia 82.8% | OVCAR-8 ovarian 96.7% | OVCAR-5 ovarian 103% | OVCAR-4 ovarian 96.5% | SK-OV-3 ovarian 92.5% | IGROV1 ovarian 82.1% | OVCAR-3 ovarian 107% | HS 578T breast 91.3% | NCI/ADR-RES ovarian 102%

CCN(C(=O)N1CCN(c2cc3c(cc2F)c(=O)c(C(=O)O)cn3C2CC2)CC1)c1nc(-c2ccc(Cl)cc2)cs1
active: SR leukemia 6.27% | SK-OV-3 ovarian -11.9% | IGROV1 ovarian -9.58% | NCI/ADR-RES ovarian 4.67%
inactive: RPMI-8226 leukemia 12.8% | OVCAR-8 ovarian 14.4% | OVCAR-5 ovarian 24.5% | OVCAR-4 ovarian 25.7% | OVCAR-3 ovarian 10.1% | HS 578T breast 20.7%

CCOP(=O)(OCC)c1nc(-c2ccccc2)oc1NCc1cccnc1
inactive: SR leukemia 102% | RPMI-8226 leukemia 101% | OVCAR-8 ovarian 106% | OVCAR-5 ovarian 101% | OVCAR-4 ovarian 112% | SK-OV-3 ovarian 106% | IGROV1 ovarian 100% | OVCAR-3 ovarian 110% | HS 578T breast 109% | NCI/ADR-RES ovarian 105%

CC12CCC3c4ccccc4CCC3(CO1)C2 (stereo not given)
inactive: SR leukemia 99.1% | RPMI-8226 leukemia 97.1% | OVCAR-8 ovarian 103% | OVCAR-5 ovarian 96.3% | OVCAR-4 ovarian 108% | SK-OV-3 ovarian 98.3% | IGROV1 ovarian 121% | OVCAR-3 ovarian 115% | HS 578T breast 93.5% | NCI/ADR-RES ovarian 106%

CCCCC(=O)c1ccco1
inactive: SR leukemia 98.2% | RPMI-8226 leukemia 85.1% | OVCAR-8 ovarian 98.9% | OVCAR-5 ovarian 84.7% | OVCAR-4 ovarian 97.3% | SK-OV-3 ovarian 89.1% | IGROV1 ovarian 91.1% | OVCAR-3 ovarian 104% | HS 578T breast 95.2% | NCI/ADR-RES ovarian 93.3%

O=C(Nc1ncc(Cc2ccc(Cl)c(C(F)(F)F)c2)s1)c1ccc2nnsc2c1
inactive: SR leukemia 57% | RPMI-8226 leukemia 40.8% | OVCAR-8 ovarian 54.8% | OVCAR-5 ovarian 55.8% | OVCAR-4 ovarian 50.7% | SK-OV-3 ovarian 62.5% | IGROV1 ovarian 67.9% | OVCAR-3 ovarian 58.5% | HS 578T breast 84% | NCI/ADR-RES ovarian 40.9%

OB(O)c1cccc(-c2nc3ccc4[nH]ncc4c3c3c2CCCC3)c1
inactive: SR leukemia 32.2% | RPMI-8226 leukemia 53% | OVCAR-8 ovarian 48.7% | OVCAR-5 ovarian 78.3% | OVCAR-4 ovarian 80.2% | IGROV1 ovarian 47.2% | OVCAR-3 ovarian 73.9% | NCI/ADR-RES ovarian 87.6%
active: SK-OV-3 ovarian 7.93% | HS 578T breast 0.588%
